Experimental data taken from PubChem BioAssay.

assay: MRP1 drug-resistance reversers in H69AR cells – cell-based, doxorubicin co-treatment, pilot screen (AID 601); settings: H69AR cells + 2 uM doxorubicin, CellTiter-Glo, 72 h; measured here: viability with 2 uM doxorubicin; at 10 µM; stronger effect = lower value

Structure (SMILES) | viability [%]
CCOC(=O)N1CCC(NC(=O)CCc2c(C)nc3c(c(C)nn3C(C)(C)C)c2C)CC1 | 83.9
Cc1cc2nc(C3CCN(CC4COc5ccccc5O4)CC3)[nH]c2cc1C (stereo not given) | 55.2
CNC(=O)Nc1cccc(C(F)(F)F)c1 | 100
COc1ccccc1C1CC(c2ccc(C)cc2)Nc2ncnn21 (stereo not given) | 118
CCCn1c2ccccc2c2nnc(SCC(=O)OCC)nc21 | 80.2
Cc1nnc2ccc(N3CCN(c4cccc(C(F)(F)F)c4)CC3)nn12 | 61.6
O=C(Cn1ccc2ccccc2c1=O)NCCC(=O)NC1CCN(Cc2ccccc2)CC1 | 82.8
Cc1nc(SCC(=O)Nc2ccccc2C(F)(F)F)c2c(=O)n(C)c(=O)n(C)c2n1 | 76.3
CCOC(=O)N1CCC(NC(=O)CSCc2nc(-c3cccc(OC)c3)oc2C)CC1 | 103
COc1cc(C(=O)N2CCC(c3nc(-c4cccnc4)no3)CC2)cc(OC)c1OC | 82.8
O=C(Nc1ccc2c(c1)OCCO2)c1ccco1 | 79.7
CCOC(=O)c1cnc(-n2nc(C)cc2C)nc1Nc1cccc(C(C)=O)c1 | 97.5
O=c1[nH]cnc2c1nc(SCc1ccccc1)n2C1OC(CO)C(O)C1O (stereo not given) | 92.2
COc1ccc(CCn2c(-c3ccco3)nc3nc4ccccc4nc32)cc1 | 55.4
O=S(=O)(c1ccc(-c2csc(-c3cccnc3)n2)cc1)N1CCCCC1 | 83
CCCOc1nc(N)c(C#N)c(-c2ccccc2F)c1C#N | 60.7
COc1cc(OC)c(OC)cc1CN(C)CCc1ccccn1 | 91.8
CCOC(=O)c1c(-c2cccs2)csc1NC(=O)CCCC(=O)O | 82.4
Cc1cccc(-c2c3c(=O)n(C)c(=O)n(C)c3cn2-c2ccc(O)cc2)c1 | 93.1
CCN(C(=O)CCc1nc(-c2ccccc2F)no1)c1cc(OC)ccc1OC | 94.8

Structure (SMILES) | viability [%]
CCc1nc(SCC(=O)Nc2nccs2)c2oc3ccccc3c2n1 | 42.6
Cc1c(C#N)sc2nc(-c3ccccc3)nc(N3CCCC3)c12 | 88.1
Cc1cccc(N=C2NC(=O)CS2)c1C | 88.3
COCCNC(=O)c1ccc2c(c1)nc(C)n2-c1cccc(F)c1 | 90.6
CCOC(=O)c1[nH]c2ccc(C)cc2c1N=C(C)N(C)C | 91.4
COc1ccc2nc(N3CCC(C)CC3)c(C#N)cc2c1 | 23
Cc1ccccc1NS(=O)(=O)c1cc(S(C)(=O)=O)ccc1Cl | 91.3
Cc1cc(C)c2c(N)c(C(=O)N3CCN(c4ncccn4)CC3)sc2n1 | 101
Cc1cc(C)n2nc3nc(N4CCCCC4)nc(-c4ccco4)c3c2n1 | 82.8
O=C(O)c1cc(=O)cc(C(=O)O)[nH]1 | 92.7
COc1ccc(NC(C)=O)cc1NC(=O)CN1CCN(c2ccccn2)CC1 | 79.8
CCOC(=O)c1cccc(NC(=O)CS(=O)(=O)Cc2nc(-c3cccc(OC)c3)oc2C)c1 | 92.8
O=C(CCc1nc2ccccc2s1)OCC(=O)N1CCN(C(=O)c2ccco2)CC1 | 86.8
Cc1ccccc1CS(=O)(=O)Cc1ccc(C(=O)NCCCN2CCOCC2)o1 | 95.1
CCOC(=O)c1cccc(NC(=O)Cn2cnc3c2c(=O)n(C)c(=O)n3C)c1 | 97.5
O=C(Nc1ccon1)c1csc2c1CCCC2 | 87.4
CC(C)(C)n1ncc2c(=O)n(CC(=O)NCCc3ccccc3)cnc21 | 95.8
Cc1cccc2sc(NC(=O)CN(C)S(=O)(=O)c3cccs3)nc12 | 92.5
CCOC(=O)c1cccc(NC(=O)CSc2nnc(C3CCCCC3)n2C)c1 | 84.7
CCCc1nnc2n1N=C(c1ccc(OC)c(OC)c1)CS2 | 66.8

same assay, conditions: H69AR cells, CellTiter-Glo, 72 h; compound alone cytotoxicity; at 10 µM

Structure (SMILES) | viability [%]
CCOC(=O)N1CCC(NC(=O)CCc2c(C)nc3c(c(C)nn3C(C)(C)C)c2C)CC1 | 85.1
Cc1cc2nc(C3CCN(CC4COc5ccccc5O4)CC3)[nH]c2cc1C (stereo not given) | 77.8
CNC(=O)Nc1cccc(C(F)(F)F)c1 | 93.6
COc1ccccc1C1CC(c2ccc(C)cc2)Nc2ncnn21 (stereo not given) | 102
CCCn1c2ccccc2c2nnc(SCC(=O)OCC)nc21 | 91.2
Cc1nnc2ccc(N3CCN(c4cccc(C(F)(F)F)c4)CC3)nn12 | 80.3
O=C(Cn1ccc2ccccc2c1=O)NCCC(=O)NC1CCN(Cc2ccccc2)CC1 | 100
Cc1nc(SCC(=O)Nc2ccccc2C(F)(F)F)c2c(=O)n(C)c(=O)n(C)c2n1 | 74
CCOC(=O)N1CCC(NC(=O)CSCc2nc(-c3cccc(OC)c3)oc2C)CC1 | 106
COc1cc(C(=O)N2CCC(c3nc(-c4cccnc4)no3)CC2)cc(OC)c1OC | 93.9
O=C(Nc1ccc2c(c1)OCCO2)c1ccco1 | 86.5
CCOC(=O)c1cnc(-n2nc(C)cc2C)nc1Nc1cccc(C(C)=O)c1 | 88
O=c1[nH]cnc2c1nc(SCc1ccccc1)n2C1OC(CO)C(O)C1O (stereo not given) | 101
COc1ccc(CCn2c(-c3ccco3)nc3nc4ccccc4nc32)cc1 | 25.6
O=S(=O)(c1ccc(-c2csc(-c3cccnc3)n2)cc1)N1CCCCC1 | 84.2
CCCOc1nc(N)c(C#N)c(-c2ccccc2F)c1C#N | 89.7
COc1cc(OC)c(OC)cc1CN(C)CCc1ccccn1 | 86.9
CCOC(=O)c1c(-c2cccs2)csc1NC(=O)CCCC(=O)O | 83.4
Cc1cccc(-c2c3c(=O)n(C)c(=O)n(C)c3cn2-c2ccc(O)cc2)c1 | 86.6
CCN(C(=O)CCc1nc(-c2ccccc2F)no1)c1cc(OC)ccc1OC | 92.4

Structure (SMILES) | viability [%]
CCc1nc(SCC(=O)Nc2nccs2)c2oc3ccccc3c2n1 | 37.4
Cc1c(C#N)sc2nc(-c3ccccc3)nc(N3CCCC3)c12 | 77
Cc1cccc(N=C2NC(=O)CS2)c1C | 91.9
COCCNC(=O)c1ccc2c(c1)nc(C)n2-c1cccc(F)c1 | 90.5
CCOC(=O)c1[nH]c2ccc(C)cc2c1N=C(C)N(C)C | 97.7
COc1ccc2nc(N3CCC(C)CC3)c(C#N)cc2c1 | 26.8
Cc1ccccc1NS(=O)(=O)c1cc(S(C)(=O)=O)ccc1Cl | 94.4
Cc1cc(C)c2c(N)c(C(=O)N3CCN(c4ncccn4)CC3)sc2n1 | 101
Cc1cc(C)n2nc3nc(N4CCCCC4)nc(-c4ccco4)c3c2n1 | 80.2
O=C(O)c1cc(=O)cc(C(=O)O)[nH]1 | 105
COc1ccc(NC(C)=O)cc1NC(=O)CN1CCN(c2ccccn2)CC1 | 85.6
CCOC(=O)c1cccc(NC(=O)CS(=O)(=O)Cc2nc(-c3cccc(OC)c3)oc2C)c1 | 85.3
O=C(CCc1nc2ccccc2s1)OCC(=O)N1CCN(C(=O)c2ccco2)CC1 | 90.5
Cc1ccccc1CS(=O)(=O)Cc1ccc(C(=O)NCCCN2CCOCC2)o1 | 98.2
CCOC(=O)c1cccc(NC(=O)Cn2cnc3c2c(=O)n(C)c(=O)n3C)c1 | 91.2
O=C(Nc1ccon1)c1csc2c1CCCC2 | 98.3
CC(C)(C)n1ncc2c(=O)n(CC(=O)NCCc3ccccc3)cnc21 | 90.9
Cc1cccc2sc(NC(=O)CN(C)S(=O)(=O)c3cccs3)nc12 | 92
CCOC(=O)c1cccc(NC(=O)CSc2nnc(C3CCCCC3)n2C)c1 | 91.3
CCCc1nnc2n1N=C(c1ccc(OC)c(OC)c1)CS2 | 69.9
